The results in this text go back to PubChem BioAssay (Tox21).

Results filed as inconclusive are left out. A call without a number means that no potency is given here. Values without a mark were called inactive. Active and inactive are the calls of the source. Calls follow the shape of the full dose curve.

Sequence of Progesterone receptor (Homo sapiens) (P06401 whole entry, looked up): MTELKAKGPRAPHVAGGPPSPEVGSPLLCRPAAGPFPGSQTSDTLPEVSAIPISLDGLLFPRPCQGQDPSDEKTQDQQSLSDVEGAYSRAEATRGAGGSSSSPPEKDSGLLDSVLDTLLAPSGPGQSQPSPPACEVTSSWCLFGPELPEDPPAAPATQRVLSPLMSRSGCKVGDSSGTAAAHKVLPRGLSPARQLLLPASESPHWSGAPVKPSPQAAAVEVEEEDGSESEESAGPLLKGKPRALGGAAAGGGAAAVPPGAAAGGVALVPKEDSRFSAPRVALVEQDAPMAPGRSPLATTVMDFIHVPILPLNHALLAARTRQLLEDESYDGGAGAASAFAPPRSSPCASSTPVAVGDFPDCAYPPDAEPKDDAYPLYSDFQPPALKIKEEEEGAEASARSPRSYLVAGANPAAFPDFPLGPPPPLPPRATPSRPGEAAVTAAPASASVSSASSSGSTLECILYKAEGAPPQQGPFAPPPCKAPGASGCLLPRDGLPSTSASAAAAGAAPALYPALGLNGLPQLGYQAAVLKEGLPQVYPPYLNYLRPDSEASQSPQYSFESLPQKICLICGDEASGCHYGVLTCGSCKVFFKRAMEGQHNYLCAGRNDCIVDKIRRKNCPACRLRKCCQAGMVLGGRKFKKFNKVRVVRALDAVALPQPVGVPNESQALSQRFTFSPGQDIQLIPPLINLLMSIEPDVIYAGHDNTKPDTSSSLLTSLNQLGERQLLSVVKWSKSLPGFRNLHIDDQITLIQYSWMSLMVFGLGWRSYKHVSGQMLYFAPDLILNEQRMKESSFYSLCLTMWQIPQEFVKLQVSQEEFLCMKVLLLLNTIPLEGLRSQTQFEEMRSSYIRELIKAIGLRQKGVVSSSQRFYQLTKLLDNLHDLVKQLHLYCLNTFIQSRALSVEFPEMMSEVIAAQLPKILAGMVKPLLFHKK

The test addresses Progesterone receptor (Homo sapiens) (UniProt P06401). The test can be described thus: qHTS assay to identify small molecule agonists of the progesterone receptor (PR) signaling pathway (AID 1346784). Also: nearly all actives have a fitted effect of over 30% in size. To be noted: PR-UAS-bla HEK293T, beta-lactamase FRET ratio, 16 h; series mostly up to 92.4 µM. From the text:
U.S. Tox21 Program National Center for Advancing Translational Sciences [NCATS] NIH Chemical Genomics Center [NCGC] U.S. Environmental Protection Agency [EPA] National Institutes of Environmental Health Sciences [NIEHS] National Toxicology Program [NTP] U.S. Food and Drug Administration [FDA] […] Endocrine disrupting chemicals (EDCs) and their interactions with steroid hormone receptors like PR causes disruption of normal endocrine function. To identify the compounds that activate PR signaling, a PR-UAS-bla GripTite cell line i.e. PR-UAS-bla HEK 293T (Invitrogen, Carlsbad, CA, USA) containing a beta-lactamase reporter gene under the control of an Upstream Activator Sequence (UAS) was used to screen Tox21 10K compound library.
Tox21 Assay Protocol Summary: PR-UAS-bla HEK 293T cells were dispensed at 3,000 cells/5 uL of assay medium containing 2% charcoal stripped FBS per well into black wall/clear-bottom 1536-well plates using a Multidrop Combi (ThermoFisher Scientific, Waltham, MA) dispenser. After the assay plates were incubated at a 37C and 5% CO2 for 6hr, 23 nL of compounds dissolved in DMSO, positive controls or DMSO only was transferred to the assay plate by a Pintool station (Kalypsys, San Diego, CA). The plates were incubated at 37C and 5% CO2 for 16hr. Then 1 uL of LiveBLAzer B/G FRET substrate was added using a BioRAPTR FRD (Flying Reagent Dispenser, Aurora Discovery, San Diego, CA). After the plates were incubated at room temperature for 2 hours, fluorescence intensity was measured by an Envision plate reader (PerkinElmer, Shelton, CT).
Background: qHTS replaces the single test concentration by a dilution series.
As to `OCC(O)[C@@H](O)[C@H](O)[C@H](O)CO[C@H]1O[C@H](CO)[C@@H](O)[C@H](O)[C@H]1O` (stereo not given in full), the Potency result is “inactive”.

With `Cc1cc(C)c(NC(=O)CN(CC(=O)O)CC(=O)O)c(C)c1Br`, the Potency entry is “inactive”.

`Cc1cc(C)cc(OCC2CNC(=O)O2)c1` (stereo not given): the Potency result was “inactive”.

Consider `COC(C(=O)O)c1ccccc1` (stereo not given), for which the Potency result is “inactive”.

In the case of `CC(=O)OC(C)(C)C`, the Potency result was “inactive”.

Take `CCCCc1ccc2cccc(S(=O)(=O)O)c2c1`: the Potency entry was “inactive”.

For the compound `C=C(C)C(=O)NCCCN(C)C`, the Potency entry was “inactive”.

On to `CNc1ncnc2nc[nH]c12`, for which the Potency result was “inactive”.

`CCCCCCCCCCCl`: the Potency result was “inactive”.

Regarding `OC1OC[C@@H](O)[C@H](O)[C@H]1O` (stereo not given in full), the Potency entry is “inactive”.

Regarding `C=CCOc1nc(OCC=C)nc(OCC=C)n1`, the Potency result is “inactive”.

As for `CCCCCCC(CCCCCCCCCCC(=O)OCC(COC(C)=O)OC(C)=O)OC(C)=O` (stereo not given), the Potency result is “inactive”.

`CCn1c(=O)c2c(nc(/C=C/c3ccc(OC)c(OC)c3)n2C)n(CC)c1=O`: the Potency entry was “inactive”.

Turning to `CC(C)CCCC(C)NCCC(C)C` (stereo not given), the Potency result was “inactive”.

For the compound `CN(C)C(=O)C(CCN1CCC(O)(c2ccc(Cl)cc2)CC1)(c1ccccc1)c1ccccc1`, the Potency entry is “inactive”.

With `NCC[C@H](O)C(=O)N[C@@H]1C[C@H](N)[C@@H](O[C@H]2O[C@H](CN)[C@@H](O)[C@H](O)[C@H]2O)[C@H](O)[C@H]1O[C@H]1O[C@H](CO)[C@@H](O)[C@H](N)[C@H]1O`, the activation is 0.26% [at 0.349 µM].

Regarding `O=[N+]([O-])c1ccc(Oc2ccc([N+](=O)[O-])cc2)cc1`, the Potency entry was “inactive”.

As to `C=CCOCC(O)CS(=O)(=O)O` (stereo not given), the Potency entry is “inactive”.

Take `O=C(O)c1cccc(C(=O)O)n1`: the Potency result is “inactive”.

Consider `O=C(O)C1CCC1`, for which the Potency entry is “inactive”.

In the case of `CC(O)CN(CCCN(C)C)CCCN(C)C` (stereo not given), the Potency entry was “inactive”.

For the compound `Nc1nc(F)nc2c1ncn2[C@@H]1O[C@H](CO)[C@@H](O)[C@@H]1O`, the Potency entry was “inactive”.

Regarding `NC(=S)Nc1cccc2ccccc12`, the activation was -0.12% [at 8.39 µM].

Consider `C=C(C)C(=O)NCCC[N+](C)(C)C`, for which the Potency result is “inactive”.

Take `CC(C)(C)OC(=O)N1C[C@@H](F)C[C@H]1C(=O)O`: the Potency result was “inactive”.

Turning to `C=CC(=O)OCCCCCC`, the Potency result was “inactive”.

For `N#CC1(O)CCCCC1`, the Potency result was “inactive”.

As to `CC(=O)CCc1ccc(O)cc1`, the Potency entry was “inactive”.

As for `CCCC=O`, the Potency result was “inactive”.

For `COC[C@H](c1ccc(C(F)(F)F)cc1)N1CCN(C2(C)CCN(C(=O)c3c(C)ncnc3C)CC2)C[C@H]1C`, the Potency entry is “inactive”.

On to `CC(C)[N+](C)(C)CC(O)COc1cccc2ccccc12` (stereo not given), for which the Potency result is “inactive”.

Regarding `O=C(O)c1ccc[n+]([O-])c1`, the Potency entry was “inactive”.

`NC(=O)CCCCC1CCSS1` (stereo not given): the Potency entry was “inactive”.

On to `O=C1C(CCS(=O)c2ccccc2)C(=O)N(c2ccccc2)N1c1ccccc1` (stereo not given), for which the Potency result was “inactive”.

For the compound `CCCCCCCCCCC1CO1` (stereo not given), the Potency result is “inactive”.

As to `C(=C(c1ccccc1)c1ccccc1)c1ccccc1`, the Potency entry was “inactive”.

On to `CCCCCCCCCCCCCCC`, for which the Potency entry is “inactive”.

For `CCCCCCCCN(C)CCCCCCCC`, the Potency result is “inactive”.

As for `COC(=O)c1ccc(C(=O)OC)c(C(=O)OC)c1`, the Potency result is “inactive”.

As to `COc1cccc(Br)c1`, the Potency entry is “inactive”.
